31 compounds from ChEMBL document CHEMBL4513216, “Probing the Open Global Health Chemical Diversity Library for Multistage-Active Starting Points for Next-Generation Antimalarials” (ACS Infect Dis, 2020) can be followed below.

Screen size: about 69,000 compounds; about 8,600 (12%) showed an effect of 50% or more. Many of the other results were omitted from the sample, so strong results are more common in it than they were.

For the experiment, the system named is Plasmodium berghei. Description: Screen against P. berghei liver stage (PbLuc), transformed with Luciferase, at 10uM. As to conditions: tested at 10 uM. In kind it is functional, HepG2.
With `CC(C)c1nc(C(=O)N2CCOCC2CC(=O)c2ccco2)cs1` (stereo unspecified), the INHIBITION is listed as 37.4%.

For the compound `O=C(c1ccc(-n2cccn2)c(F)c1)N1CCCN2CCCC2C1` (stereo unspecified), the INHIBITION was 49.1%.

`CN(C)C(=O)CN1CCc2ncnc(C3CC3)c2CC1`: the INHIBITION is 48.4%.

As for `O=C(NCc1cccc(F)c1F)c1cc(CN2CCCC(O)C2)on1` (stereo unspecified), the INHIBITION is given as 34.1%.

With `O=C(O)c1ccc(S(=O)(=O)Nc2cnn(CC(F)(F)F)c2)cc1`, the INHIBITION is recorded as 72.8%.

As for `Cc1nc(C)n(C2CCCN(C(=O)c3csc(C)n3)C2)n1` (stereo unspecified), the INHIBITION is reported as 14.4%.

For `Cc1nc(C(=O)N2CCCCC2)nn1-c1ccccc1Cl`, the INHIBITION was 4.52%.

For the compound `CCCc1noc(C2CC(=O)N(CCN(C)C)C2)n1` (stereo unspecified), the INHIBITION was 20.9%.

Regarding `Cc1cnn(CC(C)NCc2ccc(S(C)(=O)=O)cc2)c1` (stereo unspecified), the INHIBITION was found to be 56.3%.

As to `CN(C)CCN1C(=O)CC[C@@H]2[C@H]1CCN2Cc1cccc(C#N)c1`, the INHIBITION came to 49.7%.

In the case of `Cc1occc1C(=O)N1C[C@@H]2CCCO[C@@H]2[C@H](NS(C)(=O)=O)C1`, the INHIBITION turned out to be 43%.

Take `O=C(O)c1cc(-c2cccs2)nc2c(Cl)cnn12`: the INHIBITION is listed as 47.1%.

On to `CN(C)Cc1cc(C2CCCCN2S(=O)(=O)Cc2ccccc2)nn1C` (stereo unspecified), for which the INHIBITION is 8.12%.

Consider `COc1cccc(C2(C(=O)NC3CCc4nccn4C3)CCCC2)c1` (stereo unspecified), for which the INHIBITION stood at 34.6%.

For the compound `Cc1cnc(N2CCCC(c3ccccc3)C2)nc1-c1ncnn1C` (stereo unspecified), the INHIBITION is 39.3%.

Regarding `CCN(CC)C(=O)Cn1ccc2cc(NC(=O)NC3CC3)ccc21`, the INHIBITION was -22.91%.

With `Cc1ccccc1SC1CCN(C(=O)C2CNC(=O)N2)CC1` (stereo unspecified), the INHIBITION was 12.8%.

Turning to `COc1ccc(OC)c(CN2CCCCCC2c2cccs2)c1` (stereo unspecified), the INHIBITION was 50.5%.

As for `CCCN(CC)C(=O)c1cc(Cn2c(C)nc3ccccc32)[nH]n1`, the INHIBITION is recorded as 75.7%.

Take `O=C(NC1CCCc2nc(N3CCCCC3)ncc21)C1CCCC1` (stereo unspecified): the INHIBITION was 40%.

As for `COc1ccc(-c2noc(CN3CC(n4cc(C)cn4)C3)n2)cc1`, the INHIBITION amounted to 89.5%.

Turning to `CC(C)Cc1cc(C(=O)NCCN2CCCS2(=O)=O)[nH]n1`, the INHIBITION is recorded as -36.385%.

For `CC(C)c1ncc2c(n1)CN(Cc1cccc(C(N)=O)c1)CC2`, the INHIBITION is -34%.

In the case of `O=c1[nH][nH]c2cn(-c3ccc(Br)cc3)c(=O)n12`, the INHIBITION was 46.4%.

`O=C(NCC1COCc2c(-c3cccnc3)nnn2C1)c1cccs1` (stereo unspecified): the INHIBITION is 43.2%.

On to `CCOC1COC2(CCN(Cc3cccc(C#N)c3)CC2)C1` (stereo unspecified), for which the INHIBITION was 29.7%.

As for `O=C1CC(C(=O)NCCN2CCOC2=O)c2cc(F)ccc2N1` (stereo unspecified), the INHIBITION worked out at 36.4%.

Consider `O=C(CCC(=O)N1CCC(Oc2ncccc2Br)CC1)c1ccccc1`, for which the INHIBITION came out at 45%.

With `COc1ccc(C(=O)NC2CC2)c(OC2CCN(CC3CC3)CC2)c1`, the INHIBITION came to 26.7%.

With `CC(C)Nc1n[nH]c2nc(C3CCN(C(=O)c4ccccn4)C3)ccc12` (stereo unspecified), the INHIBITION was -7.66%.

`CC(C)c1cc(C(=O)N2CCCC2c2nc(-c3ccccc3)no2)[nH]n1` (stereo unspecified): the INHIBITION is 55.5%.
